Shiga inhibitor: inhibitors of Shiga toxin in Vero cells; Vero cells, Shiga toxin protein synthesis inhibition reporter; inhibition, % at 38.7 µM; hit rate 9.2% among 290,000; AID 2315; in the data active = inhibition mostly above about 28%, no sharp cut-off; inactive = mostly below about 43%; note: 0% is about no effect
Pf growth 48h: inhibits P. falciparum growth in the first generation, 48 h; P. falciparum luciferase growth in erythrocytes, 48 h; Potency, µM (highest dose often 28.7 µM), for the others: at the highest dose activity change, negative = inhibition, hits mostly inhibitors; hit rate 5.9% among 310,000; AID 504832; note: potency is the fitted concentration of half-maximal effect; % is set by controls: 0 for no effect and ±100 for the full control effect
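Luminescence readout; reporter = integrated firefly luciferase in P. falciparum. RBC culture at 2% hematocrit, 0.1% parasitemia final, 37 C/5% CO2; decreased signal taken as growth inhibition.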
Pf growth 96h: P. falciparum growth inhibition at 96 hour, primary screen for plastid delayed-death inhibitors; Potency, µM (titrated, usually from 28.7 µM), inactives show at the top dose activity change, negative = inhibition, usual class: inhibitors; hit rate 6.9% among 320,000; P. falciparum luciferase reporter growth, 96 h; AID 504834; note: potency is the fitted concentration of half-maximal effect; % is set by controls: 0 for no effect and ±100 for the full control effect
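Plates of compound plus infected erythrocytes (2% hematocrit, 0.05% parasitemia final) incubate 96 hours, 37 C, 5% CO2. Detection reagent added; reduced luminescence from the parasites' luciferase reporter flags inhibition.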
AMA1-RON2 inh: disrupts binding of P. falciparum AMA1 to RON2; hit rate 0.2% among 360,000; AID 720542; AlphaScreen AMA1-biotinylated RON2 peptide binding; Potency, µM (titrated, usually from 58.2 µM), for the others: at the top dose activity change, negative = inhibition, usual class: inhibitors;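 note: potency is the fitted concentration of half-maximal effect; 0% = vehicle wells and -100% = peptide control; nearly all actives have a fitted effect of over 45% in size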
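AMA1 (3D7) with his tag at 25 nM final met compounds first, then biotinylated RON2 peptide at 25 nM; detection used donor plus acceptor beads, 10 µg/mL apiece, read by AlphaScreen after 30 min at room temperature.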
Cycloheximide cs: affects cycloheximide protein synthesis inhibition readout, counter-screen; hit rate 12% among 300,000; max response, %; cell reporter, cycloheximide protein synthesis inhibition counterscreen; in the data active = max response mostly above about 13%, no sharp cut-off; inactive = mostly below about 14%; note: read at 38.3 µM for the half of the compounds with a filed dose; 0% is about no effect
SARS PLP yeast: SARS-CoV PLP inhibition in yeast. Potency, µM (highest dose often 32.9 µM), inactives show at the top dose activity, positive = growth rescue, most hits filed as activators. S. cerevisiae expressing SARS-CoV PLpro, growth rescue. AID 485353. hit rate 0.19% among 330,000; calls by dose curve; note: potency is the fitted concentration of half-maximal effect; 0% is about no effect; nearly all actives have a fitted effect of over 55% in size
* = called active by the depositor; [ ] = remark or other dose. Only some compounds are listed: those with a hit (about 19% of all), similar ones and a draw of the others. Unless noted, calls come from the whole dose curve; as a rule, active = well fitted curve in the direction sought with a large enough effect; inconclusive = small, poorly fitted or top-dose-only effect, or another doubt; inactive = no such curve, though single readings can be large; an effect the other way counts as inactive or inconclusive.

How did CCC(NC(=O)c1ccccc1NC(=O)c1ccccc1)C(=O)NNC(=O)c1cccnc1 (centres undefined) do in these assays?
Shiga inhibitor: -18; Pf growth 48h: 26%; Pf growth 96h: 12%; AMA1-RON2 inh: 78%; Cycloheximide cs: 11; SARS PLP yeast: 1%

Results for Cc1ccc(S(=O)(=O)N(C)C)cc1NC(=O)CCc1ccccc1 ?
Shiga inhibitor: -5; Pf growth 48h: 22%; Pf growth 96h: 32%; AMA1-RON2 inh: 7%; Cycloheximide cs: 12; SARS PLP yeast: 0%

How did NNc1nccc(Nc2ccccc2C(=O)O)n1 do in these assays?
Shiga inhibitor: -5; Pf growth 48h: 11%; Pf growth 96h: 17%; AMA1-RON2 inh: 47%[11.6 µM]; Cycloheximide cs: 7; SARS PLP yeast: -9%

How did CCOC(=O)c1cc(C#N)c(SCC(=O)Nc2ccc(C(C)=O)cc2)[nH]c1=O do in these assays?
Shiga inhibitor: 47*; Pf growth 48h: 8%; Pf growth 96h: -2%; AMA1-RON2 inh: 4%; Cycloheximide cs: 17*; SARS PLP yeast: 1%

How did O=C1NC(=S)N/C1=C\c1ccc(N2CCOCC2)cc1 do in these assays?
Shiga inhibitor: 61; Pf growth 48h: 74%; Pf growth 96h: -6%; AMA1-RON2 inh: 3%; Cycloheximide cs: 28*; SARS PLP yeast: 0%

What do the screens show for `CC(C)(C)n1ncc2c(=O)n(CC(=O)NCc3ccc(F)cc3)cnc21`?
Shiga inhibitor: 54*; Pf growth 48h: 281%; Pf growth 96h: 13µM*; AMA1-RON2 inh: 5%; Cycloheximide cs: 27*; SARS PLP yeast: inconclusive

Results for CCN(CC)CCN(Cc1cc2cc3c(cc2[nH]c1=O)OCO3)C(=S)NCCCOC ?
Shiga inhibitor: -5; Pf growth 48h: -6%; Pf growth 96h: 13µM*; AMA1-RON2 inh: 3%; Cycloheximide cs: 1; SARS PLP yeast: 3%

How did COC(=O)c1c(-c2ccc(OC)cc2)sc2ccc(OC)cc12 do in these assays?
AMA1-RON2 inh: 5%; SARS PLP yeast: -3%

Results for Clc1ccc(-c2cn3c(n2)-c2ccccc2C3)cc1Cl ?
Shiga inhibitor: 64*; Pf growth 48h: 117%; Pf growth 96h: 0%; AMA1-RON2 inh: -7%; Cycloheximide cs: 40*; SARS PLP yeast: -51%

What do the screens show for `COc1cc(C(=O)NCC(=O)N/N=C/c2ccc(-c3cccc([N+](=O)[O-])c3)o2)cc(OC)c1OC`?
Shiga inhibitor: 16; Pf growth 48h: 5%; Pf growth 96h: 2%; AMA1-RON2 inh: 4%; Cycloheximide cs: 1; SARS PLP yeast: -3%

How did Cc1cccc(NC(=O)C(c2ccccc2Cl)N2CCOCC2)c1 (centres undefined) do in these assays?
Shiga inhibitor: 2; Pf growth 48h: 12µM*; Pf growth 96h: 15µM*; AMA1-RON2 inh: -4%; Cycloheximide cs: 11; SARS PLP yeast: -1%

What do the screens show for `CCCCn1c(=N)n(CC(=O)c2ccc(OC)cc2)c2ccccc21`?
Shiga inhibitor: -9; Pf growth 48h: inconclusive; Pf growth 96h: inconclusive; Cycloheximide cs: -2; SARS PLP yeast: 0%

Results for CC(C)Cc1nc(NCCN2CCOCC2)c(C#N)c2c1COC(C)(C)C2 ?
Shiga inhibitor: 3; Pf growth 48h: 12µM*; AMA1-RON2 inh: -6%; Cycloheximide cs: -3; SARS PLP yeast: -6%

What do the screens show for `COc1cc(/C=C2\SC(=Nc3ccc(Cl)c(C(=O)O)c3)NC2=O)c(Br)c(Br)c1O`?
Shiga inhibitor: 9; Pf growth 48h: 21%; Pf growth 96h: inconclusive; AMA1-RON2 inh: -9%; Cycloheximide cs: -1; SARS PLP yeast: -5%

Results for COc1ccc(-n2cnnc2SCC(=O)Nc2cccnc2Cl)cc1 ?
Shiga inhibitor: -4; Pf growth 48h: -3%; Pf growth 96h: -3%; AMA1-RON2 inh: -12%; Cycloheximide cs: -1; SARS PLP yeast: 0%

How did Cc1cc2oc(C(=O)Nc3ccc(S(=O)(=O)N4CCCC(C)C4)cc3)cc(=O)c2cc1Cl (centres undefined) do in these assays?
Shiga inhibitor: -5; Pf growth 48h: 13µM*; Pf growth 96h: inconclusive; AMA1-RON2 inh: 15%[11.6 µM]; Cycloheximide cs: -3; SARS PLP yeast: -22%

How did CCOC(=O)c1c(NC(=O)COC(=O)CCOc2cc(C)ccc2C)sc(C(=O)N(C)C)c1C do in these assays?
AMA1-RON2 inh: 10%[11.6 µM]

How did COc1cccc(NC(=S)N(CCCN2CCOCC2)C(C)c2cc3ccccc3o2)c1 (centres undefined) do in these assays?
Shiga inhibitor: -3; Pf growth 48h: inconclusive; Pf growth 96h: 1%; AMA1-RON2 inh: -5%; Cycloheximide cs: -4; SARS PLP yeast: 1%

What do the screens show for `CCc1ccc2[nH]c(=O)c(CN(Cc3ccc(F)cc3)C(c3nnnn3CCN3CCOCC3)C(C)C)cc2c1` (centres undefined)?
Shiga inhibitor: 28*; Pf growth 48h: 19%; Pf growth 96h: 75%; AMA1-RON2 inh: -1%; Cycloheximide cs: 43*; SARS PLP yeast: 2%

How did O=C(c1ccccc1)N1CCN(S(=O)(=O)c2cccs2)CC1 do in these assays?
Shiga inhibitor: -16; Pf growth 48h: -3%; Pf growth 96h: inconclusive; AMA1-RON2 inh: 2%; Cycloheximide cs: -2; SARS PLP yeast: -1%

What do the screens show for `COc1cccc(CN2C(=O)c3ccccc3Sc3ccc(C(=O)NCCc4ccc(Cl)cc4)cc32)c1`?
Shiga inhibitor: -4; Cycloheximide cs: 1

How did Cc1nnsc1C(=O)Nc1ccc(S(=O)(=O)N2CCCC(C)C2)cc1 (centres undefined) do in these assays?
Shiga inhibitor: 32; Pf growth 48h: -17%; Pf growth 96h: inconclusive; AMA1-RON2 inh: 0%; Cycloheximide cs: 7; SARS PLP yeast: 7%

What do the screens show for `O=C(NC(=S)Nc1cccc([N+](=O)[O-])c1)c1ccccc1`?
Shiga inhibitor: 78*; Pf growth 48h: 82%; Pf growth 96h: 62%; AMA1-RON2 inh: 16%; Cycloheximide cs: 36*; SARS PLP yeast: -2%

Results for CN(C)c1ccc(/C=C/C(=O)c2ccc3c(c2)OCCO3)cc1[N+](=O)[O-] ?
Shiga inhibitor: active; Pf growth 48h: 0%; Pf growth 96h: 47%; AMA1-RON2 inh: -6%; Cycloheximide cs: 43*; SARS PLP yeast: 1%

How did COC(=O)c1ccc2nc(-c3ccc(C)cc3)c(Cc3cccc(Cl)c3)n2c1 do in these assays?
AMA1-RON2 inh: -1%

What do the screens show for `Clc1ccc(/C=N/N2CCN(Cc3ccccc3)CC2)cc1`?
Shiga inhibitor: 29; Pf growth 48h: 34%; Pf growth 96h: 20%; AMA1-RON2 inh: -28%; Cycloheximide cs: 17*; SARS PLP yeast: -3%

Results for Cc1ccc(C)c(C2=NNC(=NCc3ccccc3)SC2)c1 ?
Shiga inhibitor: 32*; Pf growth 48h: inconclusive; Pf growth 96h: inconclusive; AMA1-RON2 inh: 52%; Cycloheximide cs: 25; SARS PLP yeast: -3%
